# According to PubChem BioAssay (NCATS):
# Inconclusive results are not listed. A call without a number means that no potency is given here. Unmarked numbers belong to inactive results. Active and inactive are the calls of the source. Calls follow the shape of the dose curve; as a rule, active = well fitted curve in the direction sought with a large enough effect; inconclusive = small, poorly fitted or top-dose-only effect, or another doubt; inactive = no such curve, though single readings can be large; an effect the other way counts as inactive or inconclusive.
# How the values were obtained:
# [1] = P-glycoprotein substrates identified in KB-3-1 adenocarcinoma cell line, qHTS therapeutic library screen (AID 1346986); also: nearly all actives have a fitted effect of over 60% in size
# How it was run: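 Compounds were tested in dose-response against KB-3-1 and KB-8-5-11 cells at 37 degree C for 72 h, and viability was measured by luminescence. AC50 values came from curve fitting with class-based activity calls.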
# [2] = P-glycoprotein substrates identified in KB-8-5-11 adenocarcinoma cell line, qHTS therapeutic library screen (AID 1346987); also: nearly all actives have a fitted effect of over 65% in size; as to activity change, negative = cytotoxicity: series mostly up to about 44 µM
# How it was run: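 KB-8-5-11: colchicine-selected sub-line of KB-3-1 over-expressing P-gp; assay medium lacked colchicine. 72 h drug exposure at 37 degree C, CellTiter-Glo.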
smiles,measurement,setting,value
COc1ccc(N2CCOCC2)c2sc(NC(=O)N3CCC(C)(O)CC3)nc12,Potency,[1],inactive
same,Potency,[2],inactive
CC(C)S(=O)(=O)N[C@H]1CCOC[C@@H]1c1ccc(-c2ccc(C#N)s2)cc1,Potency,[1],inactive
same,Potency,[2],inactive
CC(=O)c1cc2c(cc1O)OC(C)(C)C=C2,Potency,[1],inactive
same,Potency,[2],inactive
CC1(C)CC[C@@]2(C(=O)O[C@@H]3O[C@H](CO)[C@@H](O)[C@H](O)[C@H]3O)C(C1)C1=CCC3[C@@]4(C)CC[C@@H](O[C@@H]5O[C@H](C(=O)O)[C@@H](O[C@@H]6OC[C@@H](O)[C@H](O)[C@H]6O)[C@H](O[C@@H]6OC[C@](O)(CO)[C@H]6O)[C@H]5O)C(C)(C)C4CC[C@@]3(C)[C@]1(C)C[C@H]2O (some centres not stated),outcome,[1],inactive [at 9.29 µM]
same,outcome,[2],inactive [at 9.29 µM]
C[C@@H]1O[C@@H](O[C@H]2[C@H](O)[C@@H](O[C@@H]3O[C@H](CO)[C@@H](O)[C@H](O[C@@H]4O[C@H](CO)[C@@H](O)[C@H](O)[C@H]4O)[C@H]3O)[C@H](O[C@H]3CC[C@@]4(C)C(=CC[C@@H]5C4CC[C@@]4(C)C5C[C@@H]5OC6(CC[C@@](C)(CO[C@@H]7O[C@H](CO)[C@@H](O)[C@H](O)[C@H]7O)O6)[C@@H](C)[C@@H]54)C3)O[C@@H]2CO)[C@H](O)[C@H](O)[C@H]1OC1OC(CO)C(O)C(O)C1O (some centres not stated),outcome,[1],inactive [at 9.29 µM]
same,outcome,[2],inactive [at 9.29 µM]
O=c1[nH]ccc2cc(OC3CCNCC3)ccc12,Potency,[1],inactive
same,Potency,[2],inactive
CCn1cc(NC(=S)Nc2cc(Cl)ccc2OC)c(C(N)=O)n1,Potency,[1],inactive
same,Potency,[2],inactive
CC1(c2nc3c(C(N)=O)cccc3[nH]2)CCCN1 (configuration not stated),Potency,[1],inactive
same,Potency,[2],inactive
C=C1C(O)C[C@@H]2C(C(=O)O)=CO[C@@H](O[C@@H]3O[C@H](CO)[C@@H](O)[C@H](O)[C@H]3OC(=O)c3ccc(O)cc3)[C@H]12 (some centres not stated),Potency,[1],inactive
same,Potency,[2],inactive
CC(C)=CCC/C(C)=C/CO[C@@H]1O[C@H](CO)[C@@H](O)[C@H](O)[C@H]1O,Potency,[1],inactive
same,Potency,[2],inactive
CC1CCN(C(=O)CC#N)CC1N(C)c1ncnc2[nH]ccc12 (configuration not stated),Potency,[1],inactive
same,Potency,[2],inactive
Cc1cc(OCc2nc(-c3ccccc3Cl)cs2)ccc1OCC(=O)O,Potency,[1],inactive
same,Potency,[2],inactive
NC(=O)[C@H](O[C@@H]1O[C@H](CO)[C@@H](O)[C@H](O)[C@H]1O)c1ccccc1,Potency,[1],inactive
same,Potency,[2],inactive
C[C@@H]1O[C@@H](O[C@H]2[C@@H](OC(=O)[C@]34CCC(C)(C)CC3C3=CCC5[C@@]6(C)C[C@H](O)[C@H](O[C@@H]7O[C@H](C(=O)O)[C@@H](O)[C@H](O)[C@H]7O)[C@@](C)(C(=O)O)C6CC[C@@]5(C)[C@]3(C)CC4)OC[C@H](O)[C@@H]2O)[C@H](O)[C@H](O)[C@H]1O[C@@H]1OC[C@@H](O)[C@H](O)[C@H]1O (some centres not stated),outcome,[1],inactive [at 9.29 µM]
same,"activity change, negative = cytotoxicity",[2],1.24% [at 9.29 µM]
CCOCc1cc(OC)c(-c2ccc(C[C@H](NC(=O)c3c(F)cccc3F)C(=O)O)cc2)c(OC)c1,Potency,[1],inactive
same,Potency,[2],inactive
COc1c2c(c(C)c3c1C(=O)OC3)OC1(C)CC(O)C(C(C)(C)O)C(C)(CCC(=O)O)C1C2 (configuration not stated),Potency,[1],inactive
same,Potency,[2],inactive
O=C(OC1C=C(CO)C2C(OC3OC(CO)C(O)C(O)C3O)OC=CC12)c1ccc(O)cc1 (configuration not stated),Potency,[1],inactive
same,Potency,[2],inactive
CC(=O)c1c(O)cc(O[C@@H]2O[C@H](CO)[C@@H](O)[C@H](O)[C@H]2O)cc1O,Potency,[1],inactive
same,Potency,[2],inactive
O=C(O)c1cn(C2CC2)c2cc(N3C[C@@H]4C[C@H]3CN4)c(F)cc2c1=O,Potency,[1],inactive
same,Potency,[2],inactive
CC1=CCC(C(C)(C)O[C@@H]2O[C@H](CO[C@@H]3O[C@@H](C)[C@H](O)[C@@H](O)[C@H]3O)[C@@H](O)[C@H](O)[C@H]2O)CC1 (some centres not stated),Potency,[1],inactive
same,Potency,[2],inactive
COc1cc2ncnc(Nc3cccc(O)c3)c2cc1OC,Potency,[1],inactive
same,Potency,[2],inactive
CC(C)(C)c1ccc(S(=O)(=O)Nc2ccc(Cl)cc2C(=O)c2cc[n+]([O-])cc2)cc1,Potency,[1],inactive
same,Potency,[2],inactive
C[C@@H]1O[C@@H](O[C@H]2[C@@H]3C=CO[C@@H](O[C@@H]4O[C@H](CO)[C@@H](O)[C@H](O)[C@H]4O)[C@@H]3[C@@]3(CO)O[C@@H]23)[C@H](OC(=O)/C=C/c2ccccc2)[C@H](O)[C@H]1O,Potency,[1],inactive
same,Potency,[2],inactive
CC12CCC3c4ccc(OC5OC(C(=O)O)C(O)C(O)C5O)cc4CCC3C1CCC2O (configuration not stated),Potency,[1],inactive
same,Potency,[2],inactive
CC1(C)C2CC(OC3OC(COC4OCC(O)(CO)C4O)C(O)C(O)C3O)C1(C)CC2O (configuration not stated),Potency,[1],inactive
same,Potency,[2],inactive
OC1CCC(Nc2ncc3nc(Nc4c(F)cc(F)cc4F)n([C@H]4CCOC4)c3n2)CC1 (some centres not stated),Potency,[1],inactive
same,Potency,[2],inactive
COc1cc2occc2c(O[C@@H]2O[C@H](CO)[C@@H](O)[C@H](O)[C@H]2O)c1CCC(=O)O,Potency,[1],inactive
same,Potency,[2],inactive
CO[C@H]1O[C@@H]2O[C@]3(C)CC[C@H]4[C@H](C)CC[C@@H]([C@H]1C)[C@@]24OO3,Potency,[1],inactive
same,Potency,[2],inactive
CC1=C(C)C(=O)OC(C(C)C2CCC3C4C5OC5C5(O)CC(OC6OC(CO)C(OC7OC(C)C(O)C(O)C7O)C(O)C6O)CC(O)C5(C)C4CCC23C)C1 (configuration not stated),Potency,[1],inactive
same,Potency,[2],inactive
CC(=O)OC/C=C(\C)C(CC1C(C)=C(OC(C)=O)C(=O)C2C(C)(C)C(O)CCC12C)OC(C)=O (configuration not stated),Potency,[1],inactive
same,Potency,[2],inactive
C=C1C(=O)OC2CC3(C)C(CC12)C(C)=CC(O)C3OC(C)=O (configuration not stated),Potency,[1],inactive
same,Potency,[2],inactive
C=C(C(=O)O)C1CCC2(C)CCCC(C)(O)C2C1 (configuration not stated),Potency,[1],inactive
same,Potency,[2],inactive
CC1(O)CCCC2(C)C1CCC13CC(CO)C(CCC12)C3 (configuration not stated),Potency,[1],inactive
same,Potency,[2],inactive
CC/C=C\C/C=C\C/C=C\CCCCCCCC(=O)OCC(O)COC1OC(CO)C(O)C(O)C1O (configuration not stated),Potency,[1],inactive
same,Potency,[2],inactive
CC1CC[C@]2(C(=O)O)CC[C@]3(C(=O)O)C(=CCC4[C@@]5(C)CC[C@H](OC6OC(C)C(O)C(OC7OC(CO)C(O)C(O)C7O)C6O)C(C)(C)C5CC[C@]43C)C2C1C (some centres not stated),Potency,[1],inactive
same,Potency,[2],inactive
CC1CC(O)/C=C/C(O)C(O)CC(=O)Cc2c(Cl)c(O)cc(O)c2C(=O)O1 (configuration not stated),Potency,[1],inactive
same,Potency,[2],inactive
O=C1NC(=O)C(c2cn(-c3ccccc3)nc2-c2ccc(F)cc2)N1 (configuration not stated),Potency,[1],inactive
same,Potency,[2],inactive
C[C@@H]1O[C@@H](O[C@H]2[C@H](O[C@H]3[C@H](O[C@H]4CC[C@@]5(C)C(CC[C@]6(C)C5CC=C5[C@@H]7CC(C)(C)CC[C@]7(C(=O)O[C@@H]7O[C@H](CO)[C@@H](O[C@@H]8O[C@@H](C)[C@H](O)[C@@H](O)[C@H]8O)[C@H](O)[C@H]7O)CC[C@]56C)C4(C)C)OC[C@H](O)[C@@H]3O)O[C@H](CO)[C@@H](O)[C@@H]2O)[C@H](O)[C@H](O)[C@H]1O (some centres not stated),outcome,[1],inactive [at 9.29 µM]
same,outcome,[2],inactive [at 9.29 µM]
O=C(O)CCCCCC[C@H]1C(=O)NC(=O)N1CC[C@@H](O)C1CCCCC1,Potency,[1],inactive
same,Potency,[2],inactive
COc1cc(Nc2nc3ccccc3nc2NS(=O)(=O)c2ccc(NC(=O)c3ccc(OC)c(C)c3)cc2)cc(OC)c1,Potency,[1],inactive
same,Potency,[2],inactive
C=CC1C(OC2OC(CO)C(O)C(O)C2O)OC=C(C(=O)OC)C1CC(=O)OCC1C(C)C(O)CC1C(CO)COC(=O)CC1C(C(=O)O)=COC(OC2OC(CO)C(O)C(O)C2O)/C1=C\C (configuration not stated),outcome,[1],inactive [at 9.29 µM]
same,"activity change, negative = cytotoxicity",[2],-0.744% [at 9.29 µM]
COC(=O)C1=CO[C@@H](O[C@@H]2O[C@H](CO)[C@@H](O)[C@H](O)[C@H]2O)C2C1C(=O)C[C@H]2C (some centres not stated),Potency,[1],inactive
same,Potency,[2],inactive
CCOC(=O)c1cc(C#N)c(N2CCC(C(=O)NS(=O)(=O)Cc3ccccc3)CC2)nc1C,Potency,[1],inactive
same,Potency,[2],inactive
CC1(C)CC2C=C(C(=O)O)C3COC(=O)C(O)(CO)C23C1 (configuration not stated),Potency,[1],inactive
same,Potency,[2],inactive
C/C(=C\CCC(C)CCO)C(=O)OC1(C)CCC2C(C(=O)O)=COC(OC3OC(CO)C(O)C(O)C3O)C21 (configuration not stated),Potency,[1],inactive
same,Potency,[2],inactive
C=C1[C@@H]2CC[C@@H]3[C@@](CCC4C(C(=O)O)(C(=O)O)C[C@@H](O[C@@H]5O[C@H](CO)[C@@H](O)[C@H](O)[C@H]5OC(=O)CC(C)C)C[C@]43C)(C2)[C@H]1O (some centres not stated),Potency,[1],inactive
same,Potency,[2],inactive
COc1cc2c3c(cc4ccccc4c3c1O)NC2=O,Potency,[1],inactive
same,Potency,[2],inactive
C[C@@H]1O[C@@H](O[C@@H]2CO[C@@H](O[C@H]3CC[C@@]4(C)C(CC[C@]5(C)C4CC=C4[C@@H]6CC(C)(C)CC[C@]6(C(=O)O[C@@H]6O[C@H](CO)[C@@H](O)[C@H](O)[C@H]6O)CC[C@]45C)[C@]3(C)CO)[C@H](O)[C@H]2O[C@@H]2O[C@H](CO)[C@@H](O)[C@H](O)[C@H]2O)[C@H](O)[C@H](O)[C@H]1O (some centres not stated),outcome,[1],inactive [at 9.29 µM]
same,"activity change, negative = cytotoxicity",[2],4.08% [at 9.29 µM]
CC1C(OC(=O)c2ccccc2)C(O)C2C(C(=O)O)=COC(OC3OC(CO)C(O)C(O)C3O)C12 (configuration not stated),Potency,[1],inactive
same,Potency,[2],inactive
O=C(Nc1ccn[nH]1)c1c(F)cccc1F,Potency,[1],inactive
same,Potency,[2],inactive
Cc1cc(Cl)ccc1COc1ccnn1-c1cc(C(=O)O)ccn1,Potency,[1],inactive
same,Potency,[2],inactive
Nc1ncnc2c1ncn2CCNCCCCCO,Potency,[1],inactive
same,Potency,[2],inactive
CCOC(=O)C(CCc1ccccc1)NC1CSC(c2cccs2)CN(CC(=O)O)C1=O (configuration not stated),Potency,[1],inactive
same,Potency,[2],inactive
O=C(CC1C(=O)Nc2ccccc21)OC[C@H]1O[C@@H](OCCc2ccc(O)cc2)[C@H](O)[C@@H](O)[C@@H]1O (some centres not stated),Potency,[1],inactive
same,Potency,[2],inactive
Cc1ccc(C(=O)Nc2noc3ccccc23)cc1,Potency,[1],inactive
same,Potency,[2],inactive
C[C@@H]1O[C@@H](O[C@H]2[C@H](O[C@H]3[C@H](O)[C@@H](C(=O)O)O[C@@H](O[C@H]4CC[C@@]5(C)C(CC[C@]6(C)C5CC[C@]57OC[C@@]8(CCC(C)(C)CC85)[C@H](O)C[C@]76C)C4(C)C)[C@@H]3O[C@@H]3O[C@H](CO)[C@@H](O[C@@H]4OC[C@@H](O)[C@H](O)[C@H]4O)[C@H](O)[C@H]3O)O[C@H](CO)[C@H](O)[C@@H]2O)[C@H](O)[C@H](O)[C@H]1O (some centres not stated),outcome,[1],inactive [at 9.29 µM]
same,"activity change, negative = cytotoxicity",[2],2.43% [at 9.29 µM]
